Experimental data: PubChem BioAssay (NCI)
This is part of a sample that, as a whole, favours compounds with a hit. Of some 83,000 tested, about 20% had one in any assay.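 Negative percent growth values reflect cell death: -40 means 40% of the cells present at the start died, and -100 means all died.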 Active and inactive are the calls of the source. How the source made its calls: active means growth percent below 10; inactive means the rest.

Assays:
Assay in all cases: NCI-60 one-dose screen, 48 h (100 = growth as untreated, 0 = no growth, -100 = all killed)
Conditions in all cases: 10 µM unless noted
EKVX NSCLC = system: EKVX NSCLC
SN12C renal = system: SN12C renal
UO-31 renal = system: UO-31 renal
TK-10 renal = system: TK-10 renal
ACHN renal = system: ACHN renal
A498 renal = system: A498 renal
CCRF-CEM leukemia = system: CCRF-CEM leukemia
MOLT-4 leukemia = system: MOLT-4 leukemia
CAKI-1 renal = system: CAKI-1 renal

Measured: growth

CCN(CC)c1ccc(C(=C2C=CC(=[N+](CC)Cc3cccc(S(=O)(=O)O)c3)C=C2)c2ccc(N(CC)Cc3cccc(S(=O)(=O)O)c3)cc2)cc1
inactive: EKVX NSCLC 33.2% | SN12C renal 22.8% | UO-31 renal 45.4% | TK-10 renal 69.5% | ACHN renal 77.3% | A498 renal 36% | CCRF-CEM leukemia 12.4% | MOLT-4 leukemia 48%

CCCc1n(Cc2ccc3ccccc3c2)cc[n+]1Cc1ccc2ccccc2c1
active: SN12C renal -3.87% | TK-10 renal -8.58% | A498 renal -3.35% | MOLT-4 leukemia -5.48%
inactive: EKVX NSCLC 21.1% | UO-31 renal 34.8% | ACHN renal 42.3% | CCRF-CEM leukemia 11.8%

CC(=O)N1N=C(c2ccc(Cl)cc2)CC1c1c(C)nn(-c2ccccc2)c1N(C)Cc1ccccc1 (stereo unspecified)
inactive: EKVX NSCLC 76.4% | SN12C renal 63.2% | UO-31 renal 50.2% | TK-10 renal 88.5% | ACHN renal 90.9% | A498 renal 71.6% | CCRF-CEM leukemia 73% | MOLT-4 leukemia 44.4%

COc1ccc(C2=NN(C=O)C(c3cccc(Nc4ccnc5cc(Cl)ccc45)c3)C2)cc1 (stereo unspecified)
active: MOLT-4 leukemia 9.88%
inactive: EKVX NSCLC 36.1% | SN12C renal 36.1% | UO-31 renal 31.2% | TK-10 renal 37.1% | ACHN renal 35.9% | A498 renal 27.4% | CCRF-CEM leukemia 17.1%

O=c1[nH]c(N2CCC(Cc3ccccc3)CC2)nc2sc3c(c12)CCCC3
inactive: EKVX NSCLC 99.5% | SN12C renal 103% | UO-31 renal 102% | TK-10 renal 99% | ACHN renal 104% | A498 renal 102% | CCRF-CEM leukemia 91.6% | MOLT-4 leukemia 100%

COc1ccc(C(=O)/C=C/c2cccc(Nc3ccnc4cc(Cl)ccc34)c2)cc1
active: UO-31 renal 6.64% | TK-10 renal -11%
inactive: EKVX NSCLC 50.9% | SN12C renal 25.7% | ACHN renal 29.6% | A498 renal 39.7% | CCRF-CEM leukemia 37.2% | MOLT-4 leukemia 42.3%

COc1ccc(C(=O)/C=C/c2ccc(C)cc2)cc1OC
active: UO-31 renal -12%
inactive: EKVX NSCLC 93% | SN12C renal 75.7% | TK-10 renal 114% | ACHN renal 86.2% | A498 renal 80.7% | CCRF-CEM leukemia 23.4% | MOLT-4 leukemia 52.1%

CCCCc1n(Cc2ccc3ccccc3c2)cc[n+]1Cc1ccc2ccccc2c1
active: SN12C renal -22.3% | TK-10 renal -10.4% | A498 renal 0.276% | CCRF-CEM leukemia 6.82% | MOLT-4 leukemia -17.5%
inactive: EKVX NSCLC 14.4% | UO-31 renal 18.9% | ACHN renal 30%

CN1C(=O)C(C2=NN(C=O)C(c3ccc(F)cc3)C2)C(=O)N(C)C1=O (stereo unspecified)
inactive: EKVX NSCLC 101% | SN12C renal 97.3% | UO-31 renal 96.6% | TK-10 renal 99.1% | ACHN renal 107% | A498 renal 96.7% | CCRF-CEM leukemia 77.4% | MOLT-4 leukemia 93.8%

COc1cc(C2=NN(C=O)C(c3cccc(Nc4ccnc5cc(Cl)ccc45)c3)C2)cc(OC)c1OC (stereo unspecified)
inactive: EKVX NSCLC 79.3% | SN12C renal 77.2% | UO-31 renal 68.7% | TK-10 renal 87.9% | ACHN renal 86.2% | A498 renal 62.5% | CCRF-CEM leukemia 53.9% | MOLT-4 leukemia 27.9%

Cc1n(Cc2ccc3ccccc3c2)cc[n+]1Cc1ccc2ccccc2c1
inactive: EKVX NSCLC 47% | UO-31 renal 81.5% | TK-10 renal 23.5% | ACHN renal 80.1% | A498 renal 31.2% | CCRF-CEM leukemia 24.1% | MOLT-4 leukemia 11.3%
active: SN12C renal 2.52%

CC(=O)N1N=C(c2ccc(Nc3nc(NCCO)nc(NCCO)n3)cc2)CC1c1ccc(Cl)cc1 (stereo unspecified)
inactive: EKVX NSCLC 91.9% | SN12C renal 98.8% | UO-31 renal 96.9% | TK-10 renal 83.3% | ACHN renal 96.4% | A498 renal 102% | CCRF-CEM leukemia 114% | MOLT-4 leukemia 116%

COc1cc(C2CC(C3C(=O)N(C)C(=O)N(C)C3=O)=NN2c2cc(Cl)cc(Cl)c2)cc(OC)c1OC (stereo unspecified)
inactive: EKVX NSCLC 93.8% | SN12C renal 93.6% | UO-31 renal 83.2% | TK-10 renal 94.1% | ACHN renal 96.3% | A498 renal 88.5% | CCRF-CEM leukemia 88.3% | MOLT-4 leukemia 88.9%

CC(=O)N1N=C(c2ccc3c(c2)OCO3)CC1c1c(C)nn(-c2ccccc2)c1N(C)Cc1ccccc1 (stereo unspecified)
inactive: EKVX NSCLC 72.9% | SN12C renal 72.9% | UO-31 renal 51.9% | TK-10 renal 80.9% | ACHN renal 81.3% | A498 renal 67.4% | CCRF-CEM leukemia 69.5% | MOLT-4 leukemia 41.9%

O=C(/C=C/c1ccc(C(F)(F)F)cc1)c1ccc(Nc2nc(NCCO)nc(NCCO)n2)cc1
inactive: EKVX NSCLC 79.5% | SN12C renal 65.7% | UO-31 renal 44.2% | TK-10 renal 54.8% | ACHN renal 83.7% | A498 renal 82.1% | MOLT-4 leukemia 34.5%
active: CCRF-CEM leukemia 7.48%

COc1cc(C(=O)/C=C/c2cccc(Nc3ccnc4cc(Cl)ccc34)c2)cc(OC)c1OC
inactive: EKVX NSCLC 16.8% | A498 renal 78.6%
active: SN12C renal -1.72% | UO-31 renal -87.9% | TK-10 renal -39.5% | ACHN renal -68.7% | CCRF-CEM leukemia 2.7% | MOLT-4 leukemia -6.64%

O=C(CNC(=O)c1cccc2ccccc12)Nc1ccccc1Oc1cccc(O)c1
inactive: EKVX NSCLC 47.2% [5 µM] | SN12C renal 49% [5 µM] | UO-31 renal 44.5% [5 µM] | TK-10 renal 42% [5 µM] | ACHN renal 51% [5 µM] | A498 renal 11.5% [5 µM] | CCRF-CEM leukemia 15.1% [5 µM] | MOLT-4 leukemia 11.9% [5 µM]

COc1cc(-c2n[nH]nc2-c2ccccn2)cc(OC)c1OC
inactive: EKVX NSCLC 94.6% | SN12C renal 89.7% | UO-31 renal 87.7% | TK-10 renal 151% | CAKI-1 renal 124% | A498 renal 118% | CCRF-CEM leukemia 97.7% | MOLT-4 leukemia 96.6%

OCCCc1n(Cc2ccc3ccccc3c2)c2ccccc2[n+]1Cc1ccc2ccccc2c1
inactive: EKVX NSCLC 47.6% | UO-31 renal 76.4% | TK-10 renal 37.5% | ACHN renal 81.6% | A498 renal 46% | CCRF-CEM leukemia 30.8% | MOLT-4 leukemia 19.7%
active: SN12C renal 8.7%

O=CN1N=C(c2ccc(Cl)cc2)CC1c1cccc(Nc2ccnc3cc(Cl)ccc23)c1 (stereo unspecified)
active: A498 renal 9.76% | MOLT-4 leukemia 4.5%
inactive: EKVX NSCLC 30.3% | SN12C renal 34.5% | UO-31 renal 19.5% | TK-10 renal 23% | ACHN renal 31.5% | CCRF-CEM leukemia 13.6%

Cc1cc(C)c2c(N)c3cccc(C)c3nc2n1
active: EKVX NSCLC 3.6% | SN12C renal 6.82% | UO-31 renal -84.5% | TK-10 renal -1.3% | ACHN renal 5.96% | A498 renal -57.2% | CCRF-CEM leukemia 1.26% | MOLT-4 leukemia -10.5%

c1ccc2c(-c3nc4ccccc4[nH]3)cccc2c1
inactive: EKVX NSCLC 70% | SN12C renal 47.3% | UO-31 renal 60.5% | ACHN renal 52.7% | CAKI-1 renal 61.2% | A498 renal 29.1% | CCRF-CEM leukemia 22.3% | MOLT-4 leukemia 11.6%

O=C(CNC(=O)c1cccc2ccccc12)Nc1ccccc1Oc1ccc(O)cc1
inactive: EKVX NSCLC 52.4% [5 µM] | SN12C renal 55% [5 µM] | UO-31 renal 45.2% [5 µM] | TK-10 renal 43.6% [5 µM] | ACHN renal 43.8% [5 µM] | A498 renal 17.6% [5 µM] | CCRF-CEM leukemia 22.4% [5 µM] | MOLT-4 leukemia 19.6% [5 µM]

COc1ccc(Oc2ccccc2NC(=O)CNC(=O)c2cccc3ccccc23)cc1
active: A498 renal 7% [5 µM]
inactive: EKVX NSCLC 46.3% [5 µM] | SN12C renal 46.7% [5 µM] | UO-31 renal 42.4% [5 µM] | TK-10 renal 47.6% [5 µM] | ACHN renal 40.3% [5 µM] | CCRF-CEM leukemia 15.5% [5 µM] | MOLT-4 leukemia 17.1% [5 µM]

COc1cc(C2CC(C3C(=O)N(C)C(=O)N(C)C3=O)=NN2C=O)cc(OC)c1OC (stereo unspecified)
inactive: EKVX NSCLC 100% | SN12C renal 94% | UO-31 renal 101% | TK-10 renal 87.4% | A498 renal 95.1% | CCRF-CEM leukemia 82.8% | MOLT-4 leukemia 92.7%

c1ccc(-c2n(Cc3ccc4ccccc4c3)cc[n+]2Cc2ccc3ccccc3c2)cc1
active: EKVX NSCLC 3.5% | SN12C renal -34.7% | UO-31 renal -16.6% | TK-10 renal -69.8% | A498 renal -20.5% | CCRF-CEM leukemia 6.85% | MOLT-4 leukemia -24.9%
inactive: ACHN renal 13.3%

O=C(Nc1nn2c(-c3cc(C(F)(F)F)cc(C(F)(F)F)c3)nnc2s1)C1CCCC1
inactive: EKVX NSCLC 21.7% | SN12C renal 11.6% | CCRF-CEM leukemia 13.8%
active: UO-31 renal 8.94% | TK-10 renal -30.4% | CAKI-1 renal 7.75% | A498 renal -21.8% | MOLT-4 leukemia -10.2%

COc1ccc(C2=NN(C(C)=O)C(c3cccc(Nc4ccnc5cc(Cl)ccc45)c3)C2)cc1 (stereo unspecified)
inactive: EKVX NSCLC 64.7% | SN12C renal 48.5% | UO-31 renal 37.5% | TK-10 renal 58.3% | ACHN renal 60.8% | A498 renal 33.1% | CCRF-CEM leukemia 40.8% | MOLT-4 leukemia 22.3%

O=C(/C=C/c1cccc(Nc2ccnc3cc(Cl)ccc23)c1)c1ccc(Cl)cc1
inactive: EKVX NSCLC 60.3% | SN12C renal 37.6% | UO-31 renal 30.1% | TK-10 renal 49% | ACHN renal 51.1% | A498 renal 44.1% | CCRF-CEM leukemia 24.4% | MOLT-4 leukemia 24.1%

CCCCCCCCCCNCCSS(=O)(=O)O
active: MOLT-4 leukemia 9.96%
inactive: EKVX NSCLC 101% | SN12C renal 31.5% | UO-31 renal 70.6% | ACHN renal 92.6% | CAKI-1 renal 98.8% | A498 renal 101% | CCRF-CEM leukemia 50.3%

Cc1sc2nc(NCc3ccccc3)[nH]c(=O)c2c1C
inactive: EKVX NSCLC 70.3% | SN12C renal 68.5% | UO-31 renal 74.6% | TK-10 renal 67% | A498 renal 48.9% | CCRF-CEM leukemia 58.9% | MOLT-4 leukemia 44%
